The source made the active and inactive calls. Rule for the calls: active = hit-call score of the fitted dose curve at least 0.9, where 1 is the maximum; inactive = score below 0.9.
Test: BSK_BE3C_SRB: Viability Assessment in the BioMAP Diversity Plus: BE3C Assay (AID 2283028);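 for AC50: fitted both ways so AC50 may mark signal gain or loss versus DMSO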
Details: primary human bronchial epithelial cells
Description: BSK_BE3C is a cell-based, multiplexed-readout assay that uses bronchial epithelial cell, a human lung primary cell, with measurements taken at 24 hours after chemical dosing in a 96-well plate.BSK_BE3C_SRB is an assay component measured in the BSK_BE3C assay. It measures 0.1% sulforhodamine related to cell death using Sulforhodamine staining technology.Data from the assay component BSK_BE3C_SRB was analyzed into 1 assay endpoint. This assay endpoint, BSK_BE3C_SRB, was analyzed with bidirectional fitting relative to DMSO as the negative control and baseline of activity. Using a type of viability reporter, gain or loss-of-signal activity can be used to understand changes in the signaling. Furthermore, this assay endpoint can be referred to as a primary readout, because this assay has produced multiple assay endpoints where this one serves a signaling function. To generalize the intended target to other relatable targets, this assay endpoint is annotated to the cell morphology intended target family, where the subfamily is cell conformation.
The levels of cell surface (or secreted, indicated by the prefix "s") biomarker endpoints were measured by ELISA. Overt cytotoxicity to cells in confluent adherent cultures (all systems other than the BT system) was assessed by measuring total protein levels using sulforhodamine B (SRB) staining in parallel cultures at the time of biomarker measurements, indicated as SRB endpoints. For proliferation assays for adherent cell types, individual cell types are cultured at sub-confluence and relative cell numbers quantified by SRB staining at time points optimized for each system (48 h: 3C and CASM3C systems; 72 h: BT and HDF3CGF systems; 96 h: SAg system). SRB was performed by staining cells with 0.1% SRB after fixation with 10% TCA and reading wells at 560 nm.Viability and proliferation of PBMC (T cells) was quantified by Alamar Blue reduction for the SAg and BT systems. For PBMC viability (referred to as PBMC Cytotoxicity within the assay endpoint names), cells were plated (75,000/well in a 96-well plate) and then chemical samples added for 1 h before addition of activators, SEB and TSST-1 (20 ng/mL final concentration each). Cells were incubated for 90 h. Then, Alamar Blue (20 uL/well) (Invitrogen, Cat DAL1100) was added for 6 h, and the plates were read with a fluorescence microplate reader at 546/580 nm (excitation/emission). For PBMC proliferation, cells were plated and activated as above but incubated for only 16 h prior to addition of Alamar Blue. Plates were read after 6 h.

Structure (SMILES) | outcome | AC50
CCCCCCCCO | inactive | 
COCCOc1cc2cc(C(=O)NC3CCN(C(C)C)CC3)n(CC(=O)Nc3ccc(Cl)cn3)c2cn1 | inactive | 
O=C1CCCCCN1 | inactive | 
CN(C)c1ccc(N=NS(=O)(=O)O)cc1 | inactive | 
O=C(O)c1cc(N=Nc2ccc(S(=O)(=O)Nc3ccccn3)cc2)ccc1O | inactive | 
O=C1CCC(N2C(=O)c3ccccc3C2=O)C(=O)N1 (stereo not given) | inactive | 
Nc1cccc(N)c1 | inactive | 
CNS(=O)(=O)c1cc(C(=O)N2CCC(CCN3C4CCC3CC(n3c(C)nc5ccccc53)C4)(c3cccc(F)c3)CC2)c(Cl)cc1F (stereo not given) | inactive | 
On1ccccc1=S |  | 9.28 µM (active)
CC(=O)OCCC(C)C | inactive | 
CCN(C(=O)c1cc(C)cc(OC[C@H](C)Nc2ccncc2)c1)C(C)C | inactive | 
O=C(O)CCN(C1(C(=O)NO)CCCC1)S(=O)(=O)c1ccc(Oc2ccc(F)cc2)cc1 | inactive | 
CCOCCO | inactive | 
CCOC(=O)CC(CC(=O)OCC)(OC(C)=O)C(=O)OCC | inactive | 
COC(=O)c1c(Cl)c(Cl)c(C(=O)OC)c(Cl)c1Cl | inactive | 
CC(C)=CCC/C(C)=C\CO | inactive | 
O=C1OC(=O)C2C3C=CC(C3)C12 (stereo not given) | inactive | 
COc1ccc(-n2nc(C(F)F)cc2-c2ccc(S(C)=O)cc2)cc1 (stereo not given) | inactive | 
CN(C)c1ccc(Cc2ccc(N(C)C)cc2)cc1 | inactive | 
Cc1c(-c2cccnc2)c2ccccc2n1CCCCC(=O)O | inactive | 

Structure (SMILES) | outcome | AC50
Fc1ccccc1[C@@H](F)COC1CCC(Nc2ncnc3[nH]ncc23)CC1 (stereo not given in full) | inactive | 
O=c1[nH]c2ccc(S(=O)CCN3CCC(Cc4ccc(F)cc4)CC3)cc2o1 (stereo not given) | inactive | 
Nc1nc2ncc(CNc3ccc(C(=O)N[C@@H](CCC(=O)O)C(=O)O)cc3)nc2c(=O)[nH]1 | inactive | 
CCCN(C1CCN(C(=O)C2CCNCC2)CC1)[C@@H]1CCc2ccc(OC)cc2C1 | inactive | 
Cn1cnc([N+](=O)[O-])c1Sc1ncnc2nc[nH]c12 | inactive | 
NC(=O)NO | inactive | 
COCCOCCOCCOC | inactive | 
CC(C)CCO | inactive | 
CC(C)CCCCCCOC(=O)c1ccc(C(=O)OCCCCCCC(C)C)c(C(=O)OCCCCCCC(C)C)c1 | inactive | 
Nc1ccc(Nc2ccccc2)cc1 | inactive | 
O=C(O)CC(O)C(=O)O (stereo not given) | inactive | 
CCNc1ccccc1 | inactive | 
O=c1n(CC2CO2)c(=O)n(CC2CO2)c(=O)n1CC1CO1 (stereo not given) | inactive | 
CC1=CC(=O)CC(C)(C)C1 | inactive | 
CC/C(=C\C(=N/O)C(N)=O)C(C)[N+](=O)[O-] (stereo not given) | inactive | 
CC1(C)C(=O)N(Br)C(=O)N1Br | inactive | 
C=CC(=C)CCC=C(C)C | inactive | 
Cc1[nH]cnc1C[C@H]1CCc2c(C)c3ccccc3n2C1=O | inactive | 
COc1cccc(-c2ccc(/C=C\CN3CCCCCC3)cc2Cl)c1 | inactive | 
Cc1ccc(N)cc1O | inactive | 
